The values that follow come from PubChem BioAssay.

Results filed as inconclusive are left out. For part of these data: Results with a measured potency or affinity are listed apart. The source made the active and inactive calls. Unless noted, the rule behind the calls is not given here.

Test [1] can be described thus: blockers of polyQ-driven CASP3 activation – cell-based (AID 1583). Particulars: polyglutamine-induced caspase-3 activation, cell assay; stronger effect = higher value;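 tested at 10 µM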.
A short description of test [2]: restoration of touch response, mutant HTT neurons – whole organism, C. elegans mechanosensory neurons, N-terminal huntingtin (AID 1599). The following applies: C. elegans polyQ-huntingtin mechanosensory neurons, stronger effect = higher value.
A short description of test [3]: glutamate transport activators, MN-1 cells, MN-1 cell line (AID 1612).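 Note: tested at 1 µM final; 0% = mean of DMSO vehicle wells on each plate; positive means more glutamate uptake than control and negative means less.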 The following applies: MN-1 motor neuron cells, stronger effect = higher value.
Test [4] can be described thus: GFP-Q80 aggregate reduction, neuronal-like cells, cell-based, NGF-treated PC12, GFPQ80 (AID 1614).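 Note: lower means fewer inclusions and 0 means no inclusions at all.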 The following applies: PC12 NGF-treated GFP-polyQ80 inclusion reduction.
The nature of test [5]: 75Q-TubH aggregate inhibition, S. cerevisiae, yeast (AID 1616). Particulars: S. cerevisiae 75Q-TubH polyglutamine aggregation suppression; stronger effect = higher value.
The nature of test [6]: compounds altering circadian rhythm period length – cell-based, LOPAC library, luminescence reporter (AID 2774).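 Note: values are relative to mean of DMSO wells on each plate.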 The following applies: circadian reporter cells, at 7 µM, actives lie on both sides.
Test [7] is described as follows: compounds altering viability of human ES cells (AID 493140).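 Note: cells exposed to compounds for four days before counting.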 The following applies: human embryonic stem cell survival screen; stronger effect = higher value.
For test [8], the system named is Hepatitis C virus NS3 helicase. The test is described as follows: blockers of NS3h binding to ssDNA – biochemical, fluorescence polarization, LOPAC1280 library, primary screen (AID 687035; in the data active = inhibition above about 37%). The following applies: Purified HCV NS3 helicase, Cy5-dT15 ssDNA binding fluorescence polarization; stronger effect = higher value; concentration not given here.
The nature of test [9]: compounds altering Cy5-DNA-NS3h complex signal – biochemical, LOPAC1280, artefact control for HCV NS3 helicase inhibitor project (AID 687037). Particulars: Cy5-DNA-NS3h complex fluorescence interference counterscreen. (In general: The purpose of a counterscreen is to sort out artefacts and off-target activity.)
Test [10] relates to Aerobactin synthetase IucA (Klebsiella pneumoniae, hypervirulent). Description: biochemical IucA inhibition screen of LOPAC library by absorbance (AID 1346212).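 Note: 100% = no compound wells and 0% = no enzyme wells.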 Particulars: IucA enzyme assay, absorbance (OD) readout; stronger effect = lower value;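 tested at 8 µM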.
A short description of test [11]: blockers of cellular phospholipid synthesis – cell-based, LOPAC library, screen 4, primary screen (AID 1347384). The following applies: animal cells, phospholipid biosynthesis inhibition screen; at 10 µM.
Test [12] addresses ATP-dependent translocase ABCB1 (Homo sapiens) (UniProt P08183). Description: P-glycoprotein substrate transport blockade – cell-based (AID 377; in the data active = fluorescence slope change above about 50%). Particulars: MDR1-expressing cells, fluorescent substrate accumulation slope; stronger effect = higher value; concentration not given here.
The nature of test [13]: modulation of C. elegans fzo-1 (AID 1259413).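 Note: fzo-1 mutant C. elegans worms in liquid wells.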 The following applies: C. elegans fzo-1 modulator screen, mean read-out; stronger effect = higher value.
For test [14], the system named is F380Y. The test is described as follows: BK channel mutant inhibitors and activators – cell-based, U2OS BacMam, thallium flux, beta subunits, selectivity assay, profiling panel (AID 1259406;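 active = thallium flux through the channel raised or lowered by more than 3 SD from vehicle-only wells, actives on both sides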;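 note: initial slope of Thallos dye fluorescence rise after thallium is added; log ratio against the mean of 0.3% DMSO vehicle wells on the same plate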). Particulars: U2OS BacMam BK variants, at 30 µM.
Test [15] deals with F380Y/beta1. The description is as above. The following applies: U2OS BacMam BK variants, at 30 µM.
For test [16], the system named is F380Y/beta2Delta. The description is as above. Particulars: U2OS BacMam BK variants, at 30 µM.
Test [17] deals with R275C. The test is described as above. The following applies: U2OS BacMam BK variants, at 30 µM.
Test [18] deals with R275C/beta1. The test is described as above. Particulars: U2OS BacMam BK variants, at 30 µM.
Test [19] has as its system R275C/beta2Delta. The description is as above. Particulars: U2OS BacMam BK variants, at 30 µM.
For test [20], the system named is R275C/Slo1WT/beta2. The description is as above. Particulars: U2OS BacMam BK variants, at 30 µM.

Chain of ATP-dependent translocase ABCB1 (Homo sapiens) (P08183 whole entry, looked up): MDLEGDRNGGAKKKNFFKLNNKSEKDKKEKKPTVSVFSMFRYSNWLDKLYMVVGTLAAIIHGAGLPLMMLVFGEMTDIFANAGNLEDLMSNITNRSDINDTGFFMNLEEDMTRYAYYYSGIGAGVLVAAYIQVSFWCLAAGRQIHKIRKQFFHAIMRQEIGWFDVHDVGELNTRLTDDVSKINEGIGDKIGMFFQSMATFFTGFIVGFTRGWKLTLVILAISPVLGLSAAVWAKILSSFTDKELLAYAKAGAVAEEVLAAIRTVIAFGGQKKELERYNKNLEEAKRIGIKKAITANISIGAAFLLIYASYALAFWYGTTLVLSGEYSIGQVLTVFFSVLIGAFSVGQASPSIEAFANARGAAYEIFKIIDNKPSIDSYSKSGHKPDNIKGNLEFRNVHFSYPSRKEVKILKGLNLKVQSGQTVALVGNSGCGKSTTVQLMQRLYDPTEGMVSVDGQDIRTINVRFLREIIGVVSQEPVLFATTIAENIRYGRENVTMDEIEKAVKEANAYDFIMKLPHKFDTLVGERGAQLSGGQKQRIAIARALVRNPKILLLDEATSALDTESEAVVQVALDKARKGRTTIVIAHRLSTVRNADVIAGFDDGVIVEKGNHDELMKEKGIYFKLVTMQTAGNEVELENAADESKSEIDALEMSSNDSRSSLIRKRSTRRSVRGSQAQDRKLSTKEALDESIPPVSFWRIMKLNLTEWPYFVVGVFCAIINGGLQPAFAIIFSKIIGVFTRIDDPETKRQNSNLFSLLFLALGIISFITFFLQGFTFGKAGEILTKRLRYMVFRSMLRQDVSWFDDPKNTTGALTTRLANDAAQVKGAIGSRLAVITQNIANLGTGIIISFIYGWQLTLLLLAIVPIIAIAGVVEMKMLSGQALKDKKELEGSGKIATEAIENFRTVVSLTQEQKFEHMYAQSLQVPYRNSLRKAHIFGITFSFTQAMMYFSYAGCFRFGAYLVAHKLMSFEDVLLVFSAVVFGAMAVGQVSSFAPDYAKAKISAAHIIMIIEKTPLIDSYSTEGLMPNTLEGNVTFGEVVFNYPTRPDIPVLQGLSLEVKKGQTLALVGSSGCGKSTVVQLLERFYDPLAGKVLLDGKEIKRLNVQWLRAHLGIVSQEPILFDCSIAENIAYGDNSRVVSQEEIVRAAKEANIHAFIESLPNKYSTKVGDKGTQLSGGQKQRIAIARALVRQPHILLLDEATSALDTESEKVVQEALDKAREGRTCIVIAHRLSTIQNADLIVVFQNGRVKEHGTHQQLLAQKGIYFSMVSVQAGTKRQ

As to `O=c1[nH]oc2c1CCNC2`, the inhibition in [1] is 9.73%; in test [8], -5% (inactive). For the same compound, in test [2], the rescue above control was -2.56. Moreover, the glutamate uptake change in test [3] amounted to 5.07%. The compound further displayed an inclusion score in [4] of 2. Also, the aggregation suppression score in [5] was 1.43. The period change in test [6] is 0.075 h (inactive). Besides, in test [7], the survival is 19.5 (inactive). For the same compound, the fluorescence ratio (interference) in test [9] is 1 (inactive). Also, in test [10], the remaining activity is 100% (inactive). Further, in [11], the result was inactive.

`COc1ccc(OC)c(C(O)C(C)N)c1` (configuration not stated): the period change in test [6] was 0.08 h (inactive). In addition, in test [7], the survival is 3.58 (inactive). For the same compound, the inhibition in [8] was -2% (inactive). In [9], the fluorescence ratio (interference) was 1 (inactive). The remaining activity in test [10] is 112% (inactive). Also, the compound was classed as inactive in test [11].

`NCC(O)c1ccc(O)cc1` (configuration not stated): the inhibition in test [1] is -11.8%; in test [8] it was -4% (inactive). In test [2], this compound yielded a rescue above control of -6.97. Also, in test [3], the glutamate uptake change is -13.3%. Besides, the inclusion score in test [4] worked out at 2. The compound further displayed an aggregation suppression score in test [5] of 0.97. For the same compound, the period change in test [6] is -0.025 h (inactive). In addition, in test [7], the survival is 5.08 (inactive). Also, in test [9], the fluorescence ratio (interference) was 1 (inactive). Also, the compound was classed as inactive in test [11].

On to `O=C(O)c1nn(Cc2ccc(Cl)cc2Cl)c2ccccc12`, for which the period change in [6] was -0.065 h (inactive). Besides, the inhibition in test [8] is -4% (inactive). For the same compound, the fluorescence ratio (interference) in test [9] was 1 (inactive). For the same compound, in test [10], the remaining activity was 110% (inactive). Also, the outcome in [11] was inactive.

As for `O=c1[nH]c2ccccc2n1CCCN1CCC(n2c(=O)[nH]c3cc(Cl)ccc32)CC1`, the period change in test [6] was -0.195 h (inactive). Besides, in test [7], the survival is 7.33 (inactive). In addition, the inhibition in test [8] was -3% (inactive). Besides, the fluorescence ratio (interference) in [9] was 1 (inactive). Also, the remaining activity in [10] is 105% (inactive). The outcome in test [11] was inactive.

As for `O=c1[nH]c2ccccc2n1C1CCN(CCCC(c2ccc(F)cc2)c2ccc(F)cc2)CC1`, the fluorescence slope change in [12] was 147% (active). Also, the values for the inhibition in test [1] and in test [8] were 13.8% and -3% (inactive), respectively. This compound also gave a rescue above control in test [2] of 6.31. Moreover, the glutamate uptake change in test [3] turned out to be 15.9%. For the same compound, in test [5], the aggregation suppression score stood at 1.1. For the same compound, the period change in test [6] is 0.045 h (inactive). In test [7], the survival was 4.67 (inactive). Moreover, the fluorescence ratio (interference) in [9] is 1 (inactive). In test [10], the remaining activity is 122% (inactive). The outcome in test [11] was inactive.

As to `Clc1ccc(COC(Cn2ccnc2)c2ccc(Cl)cc2Cl)cc1` (configuration not stated), the fluorescence slope change in test [12] was 66.2% (active). Further, the inhibition in test [1] is 55.1%. For the same compound, in test [3], the glutamate uptake change amounted to 16.9%. For the same compound, in test [5], the aggregation suppression score amounted to 0.0462. In addition, in test [7], the survival is 50.1 (inactive). In addition, the mean signal in [13] was 173 (inactive). For the same compound, the log fold change Tl+ flux is -0.0888 (inactive) in [14]; -0.0732 (inactive) in test [15]; -0.182 (active) in test [16]; -0.00134 (inactive) in test [17]; 0.0779 (inactive) in test [18]; 0.0329 (inactive) in test [19]. Also, the log fold change Tl+ flux in [20] is -0.0527 (inactive).

Take `CC(CCc1ccccc1)NC(C)C(O)c1ccc(O)cc1` (configuration not stated): the inhibition in test [1] was 5.61%; in test [8] it was -5% (inactive). The rescue above control in test [2] was 1.38. In test [3], the glutamate uptake change is -2.97%. For the same compound, the inclusion score in [4] came out at 2. Further, the aggregation suppression score in test [5] came to 1.46. Moreover, the period change in test [6] was 0.06 h (inactive). Moreover, the fluorescence ratio (interference) in [9] was 0.9 (inactive). Further, the remaining activity in test [10] is 104% (inactive). The compound was called inactive in test [11].

What is called inhibition is the drop in the measured response relative to a control, in per cent. As a reminder, the remaining activity is the signal under treatment as a percentage of the control signal.
